Screens (PubChem BioAssay)
Shown are actives, neighbours in structure and some others; about 6.2% of the full set was active somewhere.
ATXN viability = viability counter-screen for ATXN expression inhibitors. Potency, µM (top dose mostly 56.7 µM), hits mostly cytotoxic. hit rate 0.49% among 400,000. S2 cells (HEK-293 line with an ATXN2-luciferase reporter) viability, CellTiter-Fluor protease fluorescence, 24 h; note: nearly all actives have a fitted effect of over 40% in size
HT1080 IDH1KD tx = toxicity to HT-1080 IDH1 knockdown cells (counter line) | AID 686971 | hit rate 2% among 360,000 | Potency, µM (titrated, usually from 46.1 µM), for inactives: top-dose activity, negative = toxicity, actives largely listed as cytotoxic | HT-1080 IDH1 knockdown viability, ATP luminescence, 48 h;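 note: 0% = DMSO wells and -100% = cell-free medium wells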
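HT-1080-IDH1KD cells (IDH1 knocked down), 750/well in RPMI with 5% FBS, treated with compound 48 h at 37 degrees C. Viability by CellTiter-Glo luminescence, normalised to DMSO and no-cell wells; concentration-response curves classed.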
KB-V1 cytotox = kills drug-selected multidrug resistant KB-V1 cells | KB-V1 MDR cells viability, CellTiter-Glo, 72 h | Potency, µM (titrated, usually from 46.1 µM), hits mostly cytotoxic | hit rate 3.4% among 400,000 | AID 1347076; note: % is set by controls: 0 for no effect and ±100 for the full control effect; nearly all actives have a fitted effect of over 60% in size
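Potencies derive from concentration-effect curves fitted to normalized luminescence (CellTiter-Glo) of KB-V1 cells treated for 72 h at 37 degrees C in phenol-red-free DMEM containing 10% FBS.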
HT1080-NT tox = kills 2HG-producing HT-1080-NT fibrosarcoma cells | hit rate 1.6% among 360,000 | Potency, µM (series often up to 46.1 µM), inactives show top-dose activity, negative = less viability, actives largely listed as cytotoxic | AID 686970 | HT-1080-NT fibrosarcoma viability, CellTiter-Glo ATP luminescence, 48 h;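 note: NT is the 2HG producing partner of a matched IDH1 knockdown line; 0% = DMSO-treated cells and -100% = media-only wells without cells; nearly all actives have a fitted effect of over 55% in size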
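A 48-hour cytotoxicity screen used HT-1080-NT cells plated 2 hours before compound delivery. ATP-based CellTiter-Glo luminescence measured viability, normalized to DMSO and no-cell controls.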
ATXN2 expr inh = inhibitors of ATXN2 expression; AID 1745845; hit rate 0.72% among 360,000; Potency, µM (top dose mostly 57 µM), for inactives: at the top dose activity change, negative = inhibition, most hits filed as inhibitors; HEK-293 ATXN2-luciferase reporter, luminescence, 24 h; note: % is set by controls: 0 for no effect and ±100 for the full control effect; nearly all actives have a fitted effect of over 55% in size
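ATXN2-luciferase reporter cells (luciferase flanked by upstream and downstream ATXN2 gene portions) were treated 24 h at 37 °C with compounds at up to 57 uM. SteadyGlo luminescence gave expression; GF-AFC fluorescence gave viability.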
KB-3-1 cytotox = kills parental KB-3-1 adenocarcinoma cells; KB-3-1 viability, CellTiter-Glo ATP luminescence, 72 h; Potency, µM (doses to about 46.1 µM), usual class: cytotoxic; hit rate 1.4% among 400,000; note: % is set by controls: 0 for no effect and ±100 for the full control effect; nearly all actives have a fitted effect of over 60% in size
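Parental KB-3-1 viability, qHTS format: 72 h compound exposure, 37 °C; CellTiter-Glo; media-only wells and DMSO plates as controls; concentration-effect fits on corrected data.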
Numbers without * were called inactive. Calls come from the whole dose curve; as a rule, active = well fitted curve in the direction sought with a large enough effect; inconclusive = small, poorly fitted or top-dose-only effect, or another doubt; inactive = no such curve, though single readings can be large; an effect the other way counts as inactive or inconclusive. Potency is the fitted concentration of half-maximal effect.

Screening Cc1ccc2nc(SCC(=O)Nc3cccc([N+](=O)[O-])c3)[nH]c2c1 returned ATXN viability inactive, HT1080 IDH1KD tx inconclusive, KB-V1 cytotox 15µM*, HT1080-NT tox -16%, ATXN2 expr inh -15% and KB-3-1 cytotox inactive.
For COc1cc(C(=O)OCC(=O)NCc2ccc(F)cc2)ccc1OCC(C)C the results were ATXN viability inactive, HT1080 IDH1KD tx -5%, KB-V1 cytotox inactive, HT1080-NT tox 0%, ATXN2 expr inh -18% and KB-3-1 cytotox 23µM*.
Screening Cc1cc(Cl)ccc1NC(=O)C1CCN(S(=O)(=O)c2ccc3[nH]c(=O)ccc3c2)CC1 returned ATXN viability inactive, KB-V1 cytotox inactive, ATXN2 expr inh 8% and KB-3-1 cytotox inactive.
Screening COc1cccc(CNC(=O)CCCn2nc(C)c3c(C)n(-c4ccc(C)cc4)nc3c2=O)c1OC returned ATXN viability inactive, HT1080 IDH1KD tx -3%, KB-V1 cytotox inactive, HT1080-NT tox 0%, ATXN2 expr inh -1% and KB-3-1 cytotox inactive.
For FC(F)(F)c1ccccc1NC(=S)N1CCCC1 the results were ATXN viability inactive, HT1080 IDH1KD tx -2%, KB-V1 cytotox inactive, HT1080-NT tox -4%, ATXN2 expr inh -14% and KB-3-1 cytotox inactive.
Screening CCCN(CCC)CCCNC(=O)c1cc2c(-c3ccc(OC)c(OC)c3)nn(C)c2s1 returned ATXN viability inactive, HT1080 IDH1KD tx 21µM*, KB-V1 cytotox inconclusive, HT1080-NT tox inconclusive, ATXN2 expr inh -19% and KB-3-1 cytotox inactive.
`O=S(=O)(c1ccccc1F)N1CCN(Cc2cc3c(cc2Br)OCCO3)CC1` gave ATXN viability inactive, HT1080 IDH1KD tx 2%, KB-V1 cytotox 21µM*, HT1080-NT tox 7%, ATXN2 expr inh -16% and KB-3-1 cytotox inactive.
`S=C(NCc1cccc(Cl)c1)NC1CCCCC1` gave ATXN viability inactive, HT1080 IDH1KD tx -1%, KB-V1 cytotox 18µM*, HT1080-NT tox -1%, ATXN2 expr inh -1% and KB-3-1 cytotox inconclusive.
`Brc1cccc[n+]1C/C=C/C[n+]1ccccc1Br` gave KB-V1 cytotox inactive and KB-3-1 cytotox inactive.
For COc1ccc(C2c3cc(OC)c(OC)cc3CC(=O)N2c2cccc(C#N)c2)cc1 (stereo unspecified) the results were ATXN viability inactive, KB-V1 cytotox inactive, ATXN2 expr inh -3% and KB-3-1 cytotox inactive.
`COc1cc(=O)n2c(c1C(=O)NCc1ccco1)CCN(C(=O)c1ccc(C)c(C)c1)CC2` gave ATXN viability inactive.
For CCN(CC(=O)Nc1ccc2c(c1)OCCO2)CC(=O)Nc1ccc(C)c(S(=O)(=O)N(C)C)c1 the results were ATXN viability inactive, HT1080 IDH1KD tx 0%, KB-V1 cytotox inactive, HT1080-NT tox 9%, ATXN2 expr inh 31% and KB-3-1 cytotox inactive.
`COc1ccc(NC(=O)Nc2nccs2)cc1` gave ATXN viability inactive, HT1080 IDH1KD tx inconclusive, KB-V1 cytotox 7.3µM*, HT1080-NT tox inconclusive, ATXN2 expr inh 22% and KB-3-1 cytotox inconclusive.
`CCCCCCCCN1C(=O)[C@H](CC(=O)NCC23CC4CC(CC(C4)C2)C3)C[C@@]2(C(=O)OCC)CCCC=C12` gave ATXN viability inactive, HT1080 IDH1KD tx 3%, KB-V1 cytotox inactive, HT1080-NT tox 12%, ATXN2 expr inh 0% and KB-3-1 cytotox 16µM*.
Screening O=C(c1cccc(F)c1F)N1CCOc2ccc(CN3CCN(Cc4ccccn4)CC3)cc2C1 returned ATXN viability inactive.
For CCOc1ccc(NC(=O)CC(C)S(=O)(=O)c2ccc3c(c2)NC(=O)CO3)cc1 (stereo unspecified) the results were ATXN viability inactive, HT1080 IDH1KD tx 1%, KB-V1 cytotox inconclusive, HT1080-NT tox -2%, ATXN2 expr inh 31% and KB-3-1 cytotox inactive.
For O=C(Nc1ccccc1)N1CCN(Cc2ccc(Cl)cc2)CC1 the results were ATXN viability inconclusive, HT1080 IDH1KD tx 9%, KB-V1 cytotox inactive, HT1080-NT tox 7% and KB-3-1 cytotox inactive.
Screening CCCCN(C=O)c1c(CC)nc2ccc(C(=O)Nc3cc(-c4ccccc4)ccc3OC)cn12 returned ATXN viability inactive, HT1080 IDH1KD tx inconclusive, KB-V1 cytotox 23µM*, HT1080-NT tox inconclusive, ATXN2 expr inh inconclusive and KB-3-1 cytotox inconclusive.
Cc1ncc2c(c1CNC(=O)c1cncs1)CCN(C(=O)c1ccc(C(F)(F)F)cc1)C2 was read as ATXN viability inactive.
For O=C(O)c1cccc(-c2noc(-c3ccccc3F)n2)c1 the results were ATXN viability inactive and ATXN2 expr inh inconclusive.
For CC(C)c1c(C(=O)NCCN2CCOCC2)cnn1-c1nccc(-c2ccco2)n1 the results were ATXN viability inactive.
`O=C(CCS(=O)(=O)c1ccccc1)Nc1ncc([N+](=O)[O-])s1` gave ATXN viability inactive, HT1080 IDH1KD tx 16µM*, KB-V1 cytotox inconclusive, HT1080-NT tox 21µM*, ATXN2 expr inh -5% and KB-3-1 cytotox inconclusive.
`Cc1ccc(-c2csc(NC(=O)C3=COCCO3)n2)cc1` gave ATXN viability inactive, HT1080 IDH1KD tx -8%, KB-V1 cytotox inactive, HT1080-NT tox 0%, ATXN2 expr inh 64% and KB-3-1 cytotox inactive.
Screening CCOc1ccc(S(=O)(=O)N2CCN(C(=S)NCc3ccccc3)CC2)cc1 returned ATXN viability inactive, HT1080 IDH1KD tx -8%, KB-V1 cytotox 18µM*, HT1080-NT tox 27% and KB-3-1 cytotox inactive.
For COc1ccccc1-c1cc(C(=O)NC(C)C)no1 the results were ATXN viability inactive, HT1080 IDH1KD tx -5%, KB-V1 cytotox inactive, HT1080-NT tox -18%, ATXN2 expr inh 68% and KB-3-1 cytotox inactive.
For O=C(NCCc1c[nH]c2ccccc12)C1CCC(Cn2c(=S)[nH]c3ccccc3c2=O)CC1 (stereo unspecified) the results were ATXN viability inactive, HT1080 IDH1KD tx inconclusive, KB-V1 cytotox 15µM*, HT1080-NT tox -24%, ATXN2 expr inh -14% and KB-3-1 cytotox inconclusive.
For Cc1cccnc1C(NC(=O)C1CCN(CCCc2ccccc2)CC1)c1ccc(Cl)cc1 (stereo unspecified) the results were ATXN viability inconclusive, HT1080 IDH1KD tx inconclusive, KB-V1 cytotox inactive, HT1080-NT tox 26µM*, ATXN2 expr inh inconclusive and KB-3-1 cytotox inactive.
